The campaign covered roughly 230,000 compounds. Fewer than 10 were called active. Calls come from the whole dose curve; as a rule, active = well fitted curve in the direction sought with a large enough effect; inconclusive = small, poorly fitted or top-dose-only effect, or effect the other way, or another doubt; inactive = no such curve, though single readings can be large or run the other way. These entries were drawn from the full list.
Target: Alpha-galactosidase A (Homo sapiens) (UniProt P06280)
Test: qHTS Assay for Inhibitors of Human alpha-Galactosidase at pH 4.5.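 Note: 0% = full activity with enzyme and -100% = basal without enzyme.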
Conditions: purified enzyme, 4-MU-alpha-Gal fluorescence; series mostly up to 105 µM; activity change, negative = inhibition: at the top concentration
Description: NIH Chemical Genomics Center [NCGC]
NIH Molecular Libraries Probe Production centers Network [MLPCN]
Assay Submitter (PI): Wei Zheng
Alpha-galactosidase is a homodimeric glycoprotein that hydrolyzes the terminal alpha-galactosyl moieties from glycolipids and glycoproteins. Deficiency of this enzyme results in Fabry Disease with progressive accumulation of globotriaosylceramide and other glycosphingolipids in vascular endothelial cells that causes renal failure, myocardial infarction and stroke, and premature death in patients. It has been reported that the improper folding and trafficking of alpha-galactosidase resulting from the genetic mutations may account for a significant numbers of Fabry patients. […] We optimized this alpha-galactosidase assay in 1536-well plate format for identifying the novel small molecule inhibitors with the structures other than the sugar analogs in order to develop the new pharmacological chaperones. Although this assay has the same protocol as PubChem AID 992, this is a separate project and, therefore, is published as a separate assay
NCGC Assay Protocol Summary:
This is a fluorogenic enzyme assay with 4-Methylumbelliferyl alpha-D-galactopyranoside as the substrate and human […] as the enzyme preparation. Upon the hydrolysis of this fluorogenic substrate, the resulting product, […]. 4-Methyllumbelliferone, can be excited at 365 nm and emits at 440 nm. This fluorescence which can be detected by a standard fluorescence plate reader. Data were normalized to the controls for basal activity (without enzyme) and 100% activity (with enzyme). In the AC50 values were determined from concentration-response data modeled with the standard Hill equation.
Assay buffer: 50 mM citric acid (titrated with potassium phosphate to pH 4.5), 0.005% Tween-20, pH 4.5. (pH 4.5 is an optimal condition for this enzyme assay)
1536-well assay protocol for the human alpha-galactosidase:
(1) Add 2 ul/well of enzyme (12 nM final)
(2) Add 23 nL compounds in DMSO solution. The final titration was 0.7 nM to 77 uM.
(3) Add 1 ul of substrate (400 uM final)
(4) Incubate at room temperature for 20 min.
(5) Add 2 ul stop solution (1M NaOH and 1M Glycine mixture, pH 10)
(6) Detect the assay plate in a ViewLux plate reader (PerkinElmer) with Ex=365 nm and Em=440nm.
Keywords: MLSMR, MLPCN, NIH Roadmap, qHTS, NCGC, : Alpha-galactosidase, Fabry Disease, pharmacological chaperone, chaperone therapy

Sequence of Alpha-galactosidase A (Homo sapiens) (P06280 whole entry, looked up): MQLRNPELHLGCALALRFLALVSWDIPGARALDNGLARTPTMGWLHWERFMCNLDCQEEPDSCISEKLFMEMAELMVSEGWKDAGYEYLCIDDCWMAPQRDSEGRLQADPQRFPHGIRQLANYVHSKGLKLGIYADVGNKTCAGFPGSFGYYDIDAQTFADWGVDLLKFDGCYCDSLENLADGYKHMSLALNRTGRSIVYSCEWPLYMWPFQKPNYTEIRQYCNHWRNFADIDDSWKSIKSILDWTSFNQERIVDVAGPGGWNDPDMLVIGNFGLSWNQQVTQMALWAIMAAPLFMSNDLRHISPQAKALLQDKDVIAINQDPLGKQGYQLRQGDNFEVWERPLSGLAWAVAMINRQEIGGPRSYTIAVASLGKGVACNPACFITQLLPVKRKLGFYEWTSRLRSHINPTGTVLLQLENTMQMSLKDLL

Activity change, negative = inhibition, inactive:
Cc1cn(C2OC[C@@H](O)[C@@H]2CO)c(=O)[nH]c1=O (some centres not stated) -5.03%, Brc1ccc(C2=NCCC(c3ccccc3)O2)cc1 (configuration not stated) -0.0967%, C[C@@H]1C(c2ccc(F)cc2)=NN(c2ccc(Br)cc2)[C@H]1C(=O)N1CCOC1=O 1.05%, Cc1csc(SCC(=O)Nc2sccc2C#N)n1 1.25%, COC(=O)c1ccc(S(=O)(=O)N(CCO)Cc2ccccc2)n1C 1.9%, Nc1nc(C23CC4CC(CC(C4)C2)C3)cs1 -0.438%, CN(CCc1cn[nH]c1)C(=O)CC1C(=O)NCCN1Cc1cccc(Oc2ccccc2)c1 (configuration not stated) 7.92%, Cc1cc(C)nc(SC2CCCCC2NS(=O)(=O)c2ccc(Cl)cc2)n1 (configuration not stated) -10.7%, Cc1ccc(S(=O)(=O)N2CCC(C(=O)OCC(=O)N3CC(=O)Nc4ccccc43)CC2)cc1 -0.506%, Cc1ccc(C2CC(c3cccc(NS(C)(=O)=O)c3)=NN2S(C)(=O)=O)cc1 (configuration not stated) 10.3%, CCOC(=O)C1=C(C)c2ccccc2OC1(C)C(=O)OCC (configuration not stated) -6.68%, Cc1cccc(NC(=S)NCc2ccc3[nH]c4c(c3c2)CCCC4)c1 -1.22%, COc1ccc(-c2c(C)cc3oc(=O)cc(-c4ccccc4)c3c2C)cc1OC -21.7%, OC[C@H]1O[C@@H](n2cnc3c(NC4CCCC4)ncnc32)[C@H](O)[C@H]1O 0.0639%, COC1(C2=NCCN2)COc2ccccc2O1 (configuration not stated) -0.194%, COC(C)C(C(=O)OCC1=CCN2CC[C@H](O)[C@@H]12)C(C)C (some centres not stated) -7.37%, COc1ccc(-c2nc3c(c4c2C[C@H](c2ccccc2)OC4)CN(C(=O)c2ccco2)CC3)c(C)c1 9.81%, CCn1c(SCC(=O)Nc2ccc(C)cc2)nc2nc3c(cc2c1=O)CCCC3 0.427%, Cc1cc(N)n(-c2ccc(S(=O)(=O)N3CCCC3)cc2[N+](=O)[O-])n1 8.19%, Cc1cc(Cl)ccc1OCc1nc(-c2ccncc2)no1 -7.26%, CC(C)(C)NS(=O)(=O)CC12CCC(CC1=O)C2(C)C (configuration not stated) -2.78%, CCn1c(SCc2ccccc2)nc2c(c1=O)SCC2 -18.3%, COc1ccc(-c2nc3c(c4c2C[C@H](c2ccccc2)OC4)CN(C(=O)C2CC2)CC3)c(C)c1 -7.05%, C=CCN1c2ccccc2[C@]23C[C@@H](C(=O)OC)N(S(=O)(=O)c4ccc([N+](=O)[O-])cc4)C2=NC(C(=O)OC)=C(C(=O)OC)[C@H]13 -4.09%, O=C(CSc1cccc[n+]1[O-])c1ccc(Cl)cc1 3.17%, O=C(NCc1cccnc1)c1cnc2ccccc2n1 1.77%, CCCCS(=O)(=O)N1C2=NC(C(=O)OC)=C(C(=O)OC)[C@@H]3N(Cc4ccccc4)c4ccccc4[C@]23C[C@H]1C(=O)OC 7.1%, Nn1c(SCC(=O)Nc2nccs2)nncc1=O -6.09%, O=c1[nH]c(SCc2cccc(F)c2)nc2ccccc12 0.781%, COc1ccc(/C=N/OCC(=O)N(Cc2ccccc2)c2ccccc2C(=O)O)cc1 -13.4%, O=C(COc1cccc(F)c1)Oc1ccc(C(=O)c2ccccc2)cc1 1.38%, COc1ccc(-c2nc3c(c4c2C[C@H](c2ccccc2)OC4)CN(S(=O)(=O)c2c(C)noc2C)CC3)c(C)c1 11.4%
